Values joined by “and” are separate entries in the source; they are usually repeats but may differ in a detail not shown here. Equal entries are not always repeated. Results filed as inconclusive are left out. Values without a mark were called inactive. Active and inactive are the calls of the source. The call rests on the fitted dose curve; in most records, active means well fitted inhibition curve with a large enough effect; inconclusive means small, poorly fitted or top-dose-only effect; inactive means flat fitted curve, though single readings scatter.
tested on: CRL-7250; test: Cytotoxic Profiling of Annotated Libraries Using Quantitative High-Throughput Screening (AID 1296008); conditions: Five cell lines viability, CellTiter-Glo ATP luminescence, 48-72 h; max response: active compounds read low; further: nearly all actives have a fitted effect of over 60% in size
Outline: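 Cytotoxicity was measured as CellTiter-Glo ATP luminescence, read after 10 min at room temperature. Compound treatment of the cells lasted 48 or 72 hr at 37 degrees Celsius in a qHTS format.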
On the % scale 0 is the no-effect control and ±100 the full control effect; potency means the concentration at half of the fitted maximal effect.

How did the outcome turn out when `CC(C)(C)COc1ccc(-n2cc(C(=O)O)cn2)cc1C#N` was run?
The outcome was “inactive”.

`N#CC(=C(N)Sc1ccccc1N)C(C#N)=C(N)Sc1ccccc1N` was tested. Which max response did it give?
The max response was -7.68%.

For `CO[C@H]1C=CC=C(C)C(=O)NC2=CC(=O)C(NCCN(C)C)=C(C[C@@H](C)C[C@H](OC)[C@@H](O)[C@@H](C)C=C(C)[C@@H]1OC(N)=O)C2=O`, which Potency is on record?
Its Potency is 0.0526 µM (active).

Which Potency does the source give for `CC(=O)Nc1ccc([C@H](C)C(=O)Nc2ncc(C(C)C)s2)cc1` here?
The Potency was 2.35 µM (active) and 1.84 µM (active).

How did the Potency turn out when `Cc1ccn(-c2ccc(-c3ncco3)cc2)c(=O)c1-c1ccc2nc(N)ncc2c1` was run?
Its Potency is 1.66 µM (active) and 5.17 µM (active).

`N#CC1(c2ccc(NC(=O)c3cccnc3NCc3ccncc3)cc2)CCCC1` was tested. Which max response did it give?
The max response was -26.7%.

Which max response does the source give for `N[C@@]1(C(=O)O)CS(=O)(=O)[C@H]2[C@H](C(=O)O)[C@H]21` here?
Its max response is -30.1%.

With `COCCOc1nc(-c2ccc(Cl)c(Cl)c2)n(-c2ccc(NC(=O)CCl)cc2)n1` as the molecule, how does the Potency read?
Its Potency is 6.62 µM (active).

How did the Potency turn out when `COc1cc2nc(-c3ccc(N4CCN(C)CC4)cc3)nc(NCCN3CCOCC3)c2cc1OC` was run?
Its Potency is 1.66 µM (active).

Which max response does the source give for `NC(=O)[C@@H](CCC(F)(F)F)N(Cc1ccc(-c2ncon2)cc1F)S(=O)(=O)c1ccc(Cl)cc1` here?
Its max response is -21.3%.

For `O=C1NC(=O)C(=Cc2ccc3c(c2)OC(F)(F)O3)S1`, which max response is on record?
Its max response is -15.6%.

Which max response does the source give for `COc1ccc2cccc(CCNC(C)=O)c2c1` here?
Its max response is -2.32%.

How did the Potency turn out when `COc1ccc(-c2nc(N3CCOCC3)c3sc(CN(C)c4ncc(C(=O)NO)cn4)cc3n2)cn1` was run?
Its Potency is 0.059 µM (active).

For `CCn1cc(C(=O)O)c(=O)c2ccc(C)nc21`, which max response is on record?
Its max response is 4.8% and -5.54%.

`O=C(O)C=Cc1ccc(O)c(O)c1` was tested. Which max response did it give?
Its max response is -10.7%.

For `O=C(Nc1ccccc1-c1cn2c(CN3CCNCC3)csc2n1)c1cnc2ccccc2n1`, which Potency is on record?
Its Potency is 26.4 µM (active).

How did the max response turn out when `O=c1cc(-c2ccc(O)cc2)oc2cc(O)cc(O)c12` was run?
Its max response is -23.1%.

How did the Potency turn out when `CN1CCN(CCOc2cc(OC3CCOCC3)c3c(Nc4c(Cl)ccc5c4OCO5)ncnc3c2)CC1` was run?
Its Potency is 10.3 µM (active).

How did the Potency turn out when `CCc1ccc(OCc2ccccc2C(=O)Nc2ccc3nc(C)cc(N)c3c2)cc1` was run?
Its Potency is 10.5 µM (active).

For `O=C(Nc1c(Cl)cncc1Cl)c1ccc(OC(F)F)c(OCC2CC2)c1`, which max response is on record?
Its max response is -6.52%.
